Results published in PubChem BioAssay (Tox21).
Records with an inconclusive call do not appear. Activity calls are given as the source filed them. Calls follow the shape of the dose curve; as a rule, active = well fitted cell-killing curve with a large enough effect in the repeat runs; inconclusive = weak or mixed curves; inactive = flat fitted curve, though single readings scatter. Non-standard residues stand in square brackets, D forms with d. Residues, ends and D or L forms follow the SMILES beside them. *: point of attachment. Sta = CC(C)C[C@H](N)[C@@H](O)CC(=O)O; Isovaleryl = CC(C)CC(=O)*

experiment: qHTS assay to identify small molecule antagonists of the estrogen receptor beta (ER-beta) signaling pathway - cell viability counter screen (AID 1259382); details: ER-beta-UAS-bla HEK293T viability, CellTiter-Glo luminescence, 16 h; series mostly up to 92.4 µM; also: nearly all actives have a fitted effect of over 55% in size
Outline: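 Viability is scored by CellTiter-Glo luminescence (30 min, room temperature) in ER-beta-UAS-bla HEK293T wells already read for reporter fluorescence. Compound exposure lasts 16 hr at 37C alongside 1nM 17-beta-estradiol in charcoal-stripped serum medium.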
% is scaled to controls: 0 for no effect and ±100 for the full control effect.

| Structure (SMILES) | outcome | activity change, negative = cytotoxicity |
| --- | --- | --- |
| Cc1ccc(O)c(C(=O)c2ccccc2)c1 | inactive | – |
| C=CCN1CCc2nc(N)sc2CC1 | inactive | – |
| CSC(=O)c1cccc2nnsc12 | inactive | – |
| COC(=O)c1cc(Cl)c(NC(C)=O)cc1OC | inactive | – |
| Cc1ccc2ccccc2n1 | inactive | – |
| CCCCCC(=O)CC | inactive | – |
| CCCOc1ccc(C(=O)OCCN(CC)CC)cc1N | inactive | – |
| O=c1c(O)c(O)c1=O | inactive | – |
| CC(C)OCCO | inactive | – |
| C[n+]1ccccc1/C=N/O | inactive | – |
| CCCCCCCCC1CO1 (stereo not drawn) | inactive | – |
| O=C(c1ccccc1)c1cccc(O)c1 | inactive | – |
| CC(C)C(C)C | inactive | – |
| CC1(C)CC(N)CC(C)(C)N1 | inactive | – |
| CCCC[O][Al]([O]CCCC)[O]CCCC | inactive | – |
| N=C(N)N1CCc2ccccc2C1 | – | 8.18% [at 8.39 µM] (inactive) |
| O=C1CC2(CCCC2)CC(=O)N1CCNCC1COc2ccccc2O1 (stereo not drawn) | inactive | – |
| CC(C)OC(=O)C(C(=O)OC(C)C)=C1SC=CS1 | inactive | – |
| CCC(C)c1nccnc1OC (stereo not drawn) | inactive | – |

| Structure (SMILES) | outcome | activity change, negative = cytotoxicity |
| --- | --- | --- |
| CC(=O)OC/C=C(/C)CCC=C(C)C | inactive | – |
| CCCCCCCCCCCCCCCC/C=C/C1CC(=O)OC1=O (stereo not drawn) | inactive | – |
| CCCC(=O)OC | inactive | – |
| COC(=O)C(c1ccccc1Cl)N1CCc2sccc2C1 (stereo not drawn) | inactive | – |
| CCN(CC)CC(=O)Oc1ccc(NC(C)=O)cc1 | inactive | – |
| CC(C)CC(=O)N[C@H](C(=O)N[C@H](C(=O)N[C@@H](CC(C)C)[C@@H](O)CC(=O)N[C@@H](C)C(=O)N[C@@H](CC(C)C)[C@@H](O)CC(=O)O)C(C)C)C(C)C (Isovaleryl-VV[Sta]A[Sta]-OH) | inactive | – |
| Cc1cc(N)no1 | inactive | – |
| CC(=O)Nc1ccc(OCCOCCOc2ccc(NC(C)=O)cc2)cc1 | inactive | – |
| CC(C)(Sc1cc(C(C)(C)C)c(O)c(C(C)(C)C)c1)Sc1cc(C(C)(C)C)c(O)c(C(C)(C)C)c1 | inactive | – |
| O=C1Nc2ccccc2C1=O | inactive | – |
| N=C(N)S(=O)O | inactive | – |
| CCCC(C)C(O)CC (stereo not drawn) | inactive | – |
| O=C(O)CCCCCCCCCC(=O)O | inactive | – |
| NC[C@H]1O[C@H](O[C@H]2[C@H](O)[C@@H](O[C@H]3O[C@H](CO)[C@@H](O)[C@H](N)[C@H]3O)[C@H](N)C[C@@H]2N)[C@H](N)[C@@H](O)[C@@H]1O | – | 7.91% [at 19 µM] (inactive) |
| Cc1nnc(C(=O)NC(C)(C)c2nc(C(=O)NCc3ccc(F)cc3)c(O)c(=O)n2C)o1 | inactive | – |
| CC/C=C\CCOC(=O)c1ccccc1 | inactive | – |
| C=CCCCCCCCCCCCCCC | – | -6.85% [at 19 µM] (inactive) |
| CC12CCCC=C1C(=O)OC2=O (stereo not drawn) | inactive | – |
| CCCCN1C(=O)c2ccccc2C1=O | inactive | – |
